Assay results as given in PubChem BioAssay.
Calls of active or inactive are those of the source.

Assays:
[1] = optical density shifts of acrAB sulA E. coli – strain DRC41, OD650, 48 h, E. coli filamentation inducer project, primary screen (AID 1152); details: higher = more signal, called active from +8 up or from −8 down;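 also: E. coli MC1000 strain DRC41 lacking acrAB efflux pump and sulA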
[2] = probe aLefty1 binding on compound microarray – biochemical, small-molecule microarray, 635/667 nm fluorescence, primary screen (AID 1153); details: higher = more signal;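 also: score merges spot fluorescence with signal-to-noise ratio from the scanned slide images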
[3] = plasmodial surface anion channel blockers, osmotic lysis – cell-based, P. falciparum Indochina, OD700, 1 h, primary screen (AID 1154); details: P. falciparum Indochina infected RBC osmotic lysis, higher = more signal, called active from +8 up or from −8 down
[4] = plasmodial surface anion channel blockers, osmotic lysis – cell-based, P. falciparum Indochina, OD700, 2 h, primary screen (AID 1155);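 also: lysis reports solute entry through the parasite surface anion channel PSAC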; details: P. falciparum Indochina infected erythrocytes, higher = more signal, called active from +8 up or from −8 down
[5] = changes in parasitized red cell lysis, either direction – P. falciparum Indochina, OD700, 3 h, PSAC antagonist project, primary screen (AID 1156); details: P. falciparum-infected erythrocytes, osmotic lysis, higher = more signal, called active from +8 up or from −8 down
[6] = plasmodial surface anion channel blockers, osmotic lysis – cell-based, P. falciparum Indochina, OD700, 18 h, primary screen (AID 1157); details: P. falciparum Indochina infected erythrocytes, osmotic lysis OD700, 18 h; higher = more signal, called active from +8 up or from −8 down
[7] = S6 kinase pathway phospho-S6 level changes – cell-based, A549, cytoblot, luminescence, serum-stimulated, primary screen (AID 1158); details: 5 h, higher = more signal;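 also: serum-stimulated A549 lung adenocarcinoma cells; signal is phosphorylated S6 detected by cytoblot immunostaining with HRP secondary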
[8] = target: NADPH oxidase 2 (Homo sapiens) (UniProt P04839); assay: compounds shifting NOX2 Amplex Red fluorescence – cell-based, HEK293-NOX2, PMA-stimulated, NOX inhibitor project, primary screen (AID 1159); details: 45 min, higher = more signal, called active from +8 up or from −8 down; also: test concentration not given here
Sequence of NADPH oxidase 2 (Homo sapiens) (P04839 whole entry, looked up): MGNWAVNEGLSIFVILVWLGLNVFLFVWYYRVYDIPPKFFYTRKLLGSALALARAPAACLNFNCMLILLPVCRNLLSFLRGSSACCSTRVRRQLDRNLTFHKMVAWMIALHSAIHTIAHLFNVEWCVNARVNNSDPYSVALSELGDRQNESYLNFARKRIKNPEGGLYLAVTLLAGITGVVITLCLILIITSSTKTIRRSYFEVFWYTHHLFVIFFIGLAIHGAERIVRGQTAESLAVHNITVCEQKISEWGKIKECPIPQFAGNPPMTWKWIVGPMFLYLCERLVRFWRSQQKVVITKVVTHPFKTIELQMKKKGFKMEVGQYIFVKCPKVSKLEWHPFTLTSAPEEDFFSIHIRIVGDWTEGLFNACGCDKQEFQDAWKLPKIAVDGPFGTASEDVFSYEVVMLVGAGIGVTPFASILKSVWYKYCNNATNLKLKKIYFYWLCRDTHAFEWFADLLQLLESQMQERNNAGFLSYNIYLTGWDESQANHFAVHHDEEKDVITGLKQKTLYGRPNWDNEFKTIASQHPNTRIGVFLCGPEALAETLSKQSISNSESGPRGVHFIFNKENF

[9] = target: NADPH oxidase 4 (Homo sapiens) (UniProt Q9NPH5); assay: compounds shifting NOX4 Amplex Red fluorescence – cell-based, HEK293-NOX4, tetracycline-induced, NOX inhibitor project, primary screen (AID 1160); details: HEK293-NOX4, Amplex Red H2O2 fluorescence, 45 min; higher = more signal, called active from +8 up or from −8 down
Sequence of NADPH oxidase 4 (Homo sapiens) (Q9NPH5 whole entry, looked up): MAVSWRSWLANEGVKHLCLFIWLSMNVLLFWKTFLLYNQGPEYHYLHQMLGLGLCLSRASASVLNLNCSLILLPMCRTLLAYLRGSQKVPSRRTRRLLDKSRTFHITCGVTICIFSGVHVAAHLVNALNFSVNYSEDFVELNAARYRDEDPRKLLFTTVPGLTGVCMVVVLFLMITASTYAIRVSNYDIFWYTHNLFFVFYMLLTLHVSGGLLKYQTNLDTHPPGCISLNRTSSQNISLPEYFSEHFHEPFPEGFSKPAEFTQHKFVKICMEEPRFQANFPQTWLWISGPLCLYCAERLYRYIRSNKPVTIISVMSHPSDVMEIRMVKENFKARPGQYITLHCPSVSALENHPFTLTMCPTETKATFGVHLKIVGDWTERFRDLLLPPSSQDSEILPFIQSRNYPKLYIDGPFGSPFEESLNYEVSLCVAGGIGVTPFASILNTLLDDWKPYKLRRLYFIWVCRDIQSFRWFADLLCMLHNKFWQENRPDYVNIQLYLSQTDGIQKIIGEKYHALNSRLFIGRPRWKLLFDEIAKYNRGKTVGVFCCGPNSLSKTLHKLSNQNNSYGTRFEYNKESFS

[10] = target: NADPH oxidase 5 (Homo sapiens) (UniProt Q96PH1); assay: compounds shifting NOX5 Amplex Red fluorescence – cell-based, HEK293-NOX5, NOX inhibitor project, primary screen (AID 1161); details: HEK293-NOX5, ionomycin, 45 min, higher = more signal
Sequence of NADPH oxidase 5 (Homo sapiens) (Q96PH1 whole entry, looked up): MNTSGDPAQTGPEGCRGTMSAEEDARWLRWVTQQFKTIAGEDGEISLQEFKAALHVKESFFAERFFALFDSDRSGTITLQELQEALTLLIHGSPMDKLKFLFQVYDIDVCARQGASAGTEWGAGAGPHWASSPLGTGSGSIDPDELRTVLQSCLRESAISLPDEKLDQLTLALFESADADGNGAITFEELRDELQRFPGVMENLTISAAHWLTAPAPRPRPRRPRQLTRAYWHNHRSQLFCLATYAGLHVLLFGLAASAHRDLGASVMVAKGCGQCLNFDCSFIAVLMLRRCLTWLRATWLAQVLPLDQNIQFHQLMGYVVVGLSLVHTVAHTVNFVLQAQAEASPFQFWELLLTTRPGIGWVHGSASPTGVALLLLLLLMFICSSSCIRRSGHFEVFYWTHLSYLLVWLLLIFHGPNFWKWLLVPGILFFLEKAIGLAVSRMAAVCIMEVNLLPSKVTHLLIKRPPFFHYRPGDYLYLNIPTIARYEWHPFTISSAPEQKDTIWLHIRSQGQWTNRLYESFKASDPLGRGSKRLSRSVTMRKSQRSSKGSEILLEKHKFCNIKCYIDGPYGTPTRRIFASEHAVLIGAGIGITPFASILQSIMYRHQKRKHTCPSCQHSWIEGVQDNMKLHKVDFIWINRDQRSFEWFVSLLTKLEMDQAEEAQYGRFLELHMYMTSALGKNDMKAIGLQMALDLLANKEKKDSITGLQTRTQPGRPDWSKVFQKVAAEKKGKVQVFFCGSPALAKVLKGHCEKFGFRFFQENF

[11] = compound effects on lung adenocarcinoma cell viability – A549, calcein-AM fluorescence, 48 h, basal, profiling panel (AID 1162); details: higher = more signal; also: test concentration not given here
[12] = compound effects on differentiated 3T3-L1 adipocyte viability – cell-based, 3T3-L1 adipocytes, calcein-AM fluorescence, 48 h, basal, profiling panel (AID 1163); details: 3T3-L1 adipocytes viability, higher = more signal; also: test concentration not given here
[13] = compound effects on hepatocellular carcinoma cell viability – HepG2, calcein-AM fluorescence, 48 h, basal, profiling panel (AID 1164); details: higher = more signal; also: test concentration not given here
[14] = compound effects on multiple myeloma cell viability – MM1S, calcein-AM fluorescence, 48 h, basal, profiling panel (AID 1165); details: higher = more signal;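 also: viability of MM1S multiple myeloma cells under basal unstimulated conditions; test concentration not given here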
[15] = calcein-AM signal in unstimulated myeloma cells – cell-based, calcein-AM fluorescence, 48 h, PK04 Diversity Set, profiling panel (AID 1166); details: RPMI8226 myeloma viability, higher = more signal;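 also: cells grown under basal conditions without added stimulus; test concentration not given here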
[16] = JC-1 mitochondrial signal, unstimulated HepG2 cells – cell-based, JC-1 fluorescence, 24 h, 100 nL compound, profiling panel (AID 1167); details: HepG2 mitochondrial potential, higher = more signal; also: test concentration not given here
[17] = JC-1 mitochondrial signal, unstimulated adipocytes – cell-based, JC-1 fluorescence, 3T3-L1 adipocytes, 24 h, 100 nL compound, profiling panel (AID 1168); details: JC-1 mitochondrial fluorescence, higher = more signal, called active from +8 up or from −8 down; also: test concentration not given here
[18] = JC-1 mitochondrial signal, unstimulated myeloma cells – cell-based, JC-1 fluorescence, RPMI8226, 24 h, 100 nL compound, profiling panel (AID 1169); details: JC-1 mitochondrial potential fluorescence, higher = more signal; also: test concentration not given here
[19] = JC-1 mitochondrial signal, unstimulated MM1S myeloma – cell-based, JC-1 fluorescence, 24 h, 100 nL compound, profiling panel (AID 1170); details: MM1S mitochondrial potential, higher = more signal; also: test concentration not given here
[20] = resazurin metabolic signal in A549 cells – cell-based, resazurin fluorescence, 24 h, PK04 Diversity Set, profiling panel (AID 1171); details: A549 viability, higher = more signal, called active from +8 up or from −8 down; also: test concentration not given here

CCCCCCc1nc(-c2ccc(OC)nc2)cc2c1[Si](C(C)C)(C(C)C)OC2
z-score [1]: -0.45 (inactive)
composite z-score [2]: -0.103
z-score [3]: 2.62 (inactive)
z-score [4]: 0.0409 (inactive)
z-score [5]: -0.484 (inactive)
z-score [6]: -0.179 (inactive)
z-score [7]: 0.366
z-score [8]: -4.66 (inactive)
z-score [9]: -2.14 (inactive)
z-score [10]: -4.22
z-score [11]: -0.848
z-score [12]: 0.608
z-score [13]: 0.238
z-score [14]: -2.15
z-score [15]: -3.11
z-score [16]: -1.91
z-score [17]: -0.191 (inactive)
z-score [18]: -0.791
z-score [19]: -0.368
z-score [20]: 0.552 (inactive)

COCCOC(=O)N1C(=O)[C@@]2(c3cc(C#CC4(O)CCCCCC4)ccc31)[C@H](C(=O)NC[C@H](O)c1ccccc1)[C@H]1C(=O)O[C@H](c3ccccc3)[C@H](c3ccccc3)N1[C@@H]2c1ccc(O)cc1
z-score [1]: 0.664 (inactive)
composite z-score [2]: 0.501
z-score [3]: 0.954 (inactive)
z-score [4]: 1.01 (inactive)
z-score [5]: 0.0635 (inactive)
z-score [6]: 1.05 (inactive)
z-score [7]: 0.632
z-score [8]: 1.39 (inactive)
z-score [9]: 1.02 (inactive)
z-score [10]: 1.61
z-score [11]: 0.188
z-score [12]: -0.111
z-score [13]: 0.814
z-score [14]: -1.75
z-score [15]: -2.8
z-score [16]: -1.19
z-score [17]: -0.11 (inactive)
z-score [18]: -0.643
z-score [19]: -0.113
z-score [20]: 1.63 (inactive)

C=CCNC(=O)[C@H]1[C@@H]2C(=O)O[C@@H](c3ccccc3)[C@@H](c3ccccc3)N2[C@@H](c2ccccc2OCCO)[C@]12C(=O)N(C(=O)OCCOC)c1ccccc12
z-score [1]: -0.557 (inactive)
composite z-score [2]: 0.162
z-score [3]: 2.31 (inactive)
z-score [4]: 1.1 (inactive)
z-score [5]: -0.337 (inactive)
z-score [6]: 0.973 (inactive)
z-score [7]: 0.015
z-score [8]: 1.14 (inactive)
z-score [9]: 0.676 (inactive)
z-score [10]: 0.348
z-score [11]: -1.25
z-score [12]: -0.575
z-score [13]: -1.3
z-score [14]: -3.05
z-score [15]: -3.82
z-score [16]: 0.387
z-score [17]: -0.49 (inactive)
z-score [18]: -0.919
z-score [19]: -1.19
z-score [20]: -1.04 (inactive)

CCOC(=O)C[C@H]1[C@H](OC(=O)c2ccc(-c3ccccc3)cc2)[C@@H](NC(=O)CC(C)C)c2cc(OCCCO)ccc2N1C(=O)Cc1ccc(OC)cc1
z-score [1]: -0.931 (inactive)
composite z-score [2]: -0.323
z-score [3]: 3.94 (inactive)
z-score [4]: 0.786 (inactive)
z-score [5]: -0.348 (inactive)
z-score [6]: 0.261 (inactive)
z-score [7]: -0.0775
z-score [8]: -0.521 (inactive)
z-score [9]: 1.12 (inactive)
z-score [10]: 2.11
z-score [11]: -0.39
z-score [12]: 0.22
z-score [13]: -0.114
z-score [14]: -1.7
z-score [15]: -0.194
z-score [16]: 0.593
z-score [17]: -1.43 (inactive)
z-score [18]: 0.908
z-score [19]: 0.185
z-score [20]: 0.207 (inactive)

CN(C)CCCC[C@@H]1NC(=O)[C@@H]2C[C@H](C(=O)NCCCCCCNC(=O)CS)[C@H](c3cccc(OCCO)c3)N2C1=O
z-score [1]: -0.0099 (inactive)
composite z-score [2]: -0.416
z-score [3]: 3.24 (inactive)
z-score [4]: 0.681 (inactive)
z-score [5]: -0.0935 (inactive)
z-score [6]: 0.496 (inactive)
z-score [7]: 1.91
z-score [8]: 2.03 (inactive)
z-score [9]: 0.84 (inactive)
z-score [10]: 1.84
z-score [11]: -0.335
z-score [12]: -0.668
z-score [13]: 1.27
z-score [14]: 0.843
z-score [15]: 0.405
z-score [16]: 1.6
z-score [17]: 0.252 (inactive)
z-score [18]: -0.666
z-score [19]: -0.871
z-score [20]: -0.643 (inactive)

COCCOC(=O)N1C(=O)[C@@]2(c3cc(C#CCC(C(=O)OC)C(=O)OC)ccc31)[C@H](c1ccc(OCCO)cc1)N1[C@H](c3ccccc3)[C@H](c3ccccc3)OC(=O)[C@H]1[C@@H]2C(=O)N1CCCCCCC1
z-score [1]: 0.759 (inactive)
composite z-score [2]: 2.81
z-score [3]: 3.66 (inactive)
z-score [4]: 1.98 (inactive)
z-score [5]: 1.04 (inactive)
z-score [6]: 0.901 (inactive)
z-score [7]: -0.0522
z-score [8]: 2.05 (inactive)
z-score [9]: 0.397 (inactive)
z-score [10]: 2.28
z-score [11]: 0.52
z-score [12]: 0.586
z-score [13]: 0.496
z-score [14]: -0.169
z-score [15]: -0.602
z-score [16]: 0.119
z-score [17]: -2.24 (inactive)
z-score [18]: -0.635
z-score [19]: -1.15
z-score [20]: 0.78 (inactive)

[N-]=[N+]=NCc1ccccc1[C@@H]1OC(c2ccc(OCCCO)cc2)=N[C@]1(Cc1ccccc1)C(=O)NCc1ccccc1
z-score [1]: 0.251 (inactive)
composite z-score [2]: 0.219
z-score [3]: 18.4 (active)
z-score [4]: 4.26 (inactive)
z-score [5]: 1.52 (inactive)
z-score [6]: 0.983 (inactive)
z-score [7]: 0.0369
z-score [8]: -3.27 (inactive)
z-score [9]: 1.15 (inactive)
z-score [10]: 0.85
z-score [11]: 0.53
z-score [12]: 0.592
z-score [13]: 0.293
z-score [14]: -0.856
z-score [15]: -0.0369
z-score [16]: 0.152
z-score [17]: 0.594 (inactive)
z-score [18]: -0.994
z-score [19]: -0.921
z-score [20]: 0.267 (inactive)

COCCOC(=O)N1C(=O)[C@@]2(c3cc(C#CCCO)ccc31)[C@H](c1ccc(O)cc1)N1[C@H](c3ccccc3)[C@H](c3ccccc3)OC(=O)[C@H]1[C@@H]2C(=O)N1CCc2cc(OC)c(OC)cc2C1
z-score [1]: -0.0188 (inactive)
composite z-score [2]: 0.469
z-score [3]: 1.22 (inactive)
z-score [4]: 0.141 (inactive)
z-score [5]: 0.203 (inactive)
z-score [6]: 0.286 (inactive)
z-score [7]: 0.212
z-score [8]: 0.611 (inactive)
z-score [9]: 0.522 (inactive)
z-score [10]: 1.02
z-score [11]: 1.1
z-score [12]: 0.462
z-score [13]: 1.04
z-score [14]: 0.664
z-score [15]: 0.113
z-score [16]: 0.374
z-score [17]: 0.57 (inactive)
z-score [18]: -0.253
z-score [19]: -0.602
z-score [20]: -0.0256 (inactive)

C=CCC(OC(C)=O)[C@@H]1[C@@H](N(Cc2cc3ccccc3o2)C(=O)c2cccc3ccccc23)c2cc(OCCCO)ccc2N1C(=O)c1ccc2ccccc2c1 (stereo not given in full)
z-score [1]: -0.546 (inactive)
composite z-score [2]: 0.0931
z-score [3]: 0.92 (inactive)
z-score [4]: 0.0881 (inactive)
z-score [5]: 0.547 (inactive)
z-score [6]: 0.286 (inactive)
z-score [7]: 0.552
z-score [8]: -0.764 (inactive)
z-score [9]: -0.797 (inactive)
z-score [10]: -2.19
z-score [11]: 0.668
z-score [12]: 0.935
z-score [13]: 0.0108
z-score [14]: 0.364
z-score [15]: -1.98
z-score [16]: 1.93
z-score [17]: -1.18 (inactive)
z-score [18]: -0.276
z-score [19]: -0.42
z-score [20]: -1.55 (inactive)
